From PubChem BioAssay
Sampled rows, rich in hits. Any-hit rate of the full collection: about 11%.
ALDH1A1 inh: inhibitors of human aldehyde dehydrogenase 1A1; Purified ALDH1A1, NADH fluorescence, propionaldehyde substrate; Potency, µM (highest dose often 75.3 µM), for inactives: at the highest dose activity, negative = inhibition, hits mostly inhibitors; 7.3% of 220,000 active; active = well fitted inhibition curve with a large enough effect, not every such curve was filed as active; inconclusive = small, poorly fitted or top-dose-only effect, or another doubt; inactive = no such curve, though single readings can be large or run the other way;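 note: potency is the fitted concentration of half-maximal effect; plate controls were no enzyme wells and a reference inhibitor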
Target sequence (P00352 whole entry, looked up): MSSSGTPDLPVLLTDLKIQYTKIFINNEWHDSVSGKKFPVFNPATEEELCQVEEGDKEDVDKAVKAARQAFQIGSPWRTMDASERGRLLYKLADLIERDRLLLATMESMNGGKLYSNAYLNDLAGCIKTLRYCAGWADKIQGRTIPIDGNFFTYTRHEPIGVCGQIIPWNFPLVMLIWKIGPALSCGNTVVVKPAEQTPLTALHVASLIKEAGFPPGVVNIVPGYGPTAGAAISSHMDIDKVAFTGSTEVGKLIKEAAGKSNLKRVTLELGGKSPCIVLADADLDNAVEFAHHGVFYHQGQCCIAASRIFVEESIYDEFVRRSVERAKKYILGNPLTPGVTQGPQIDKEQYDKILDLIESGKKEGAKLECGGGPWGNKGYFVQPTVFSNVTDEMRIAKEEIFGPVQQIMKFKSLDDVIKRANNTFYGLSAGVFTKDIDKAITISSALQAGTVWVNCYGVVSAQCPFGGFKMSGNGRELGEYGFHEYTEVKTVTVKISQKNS
HPGD block: HPGD (human) dehydrogenase inhibition; AID 894; purified HPGD, NADH fluorescence kinetic, PGE2 substrate; 4.3% of 150,000 active; P15428; Potency, µM, without a hit: top-dose activity change, negative = inhibition, most hits filed as inhibitors; active = well fitted inhibition curve with a large enough effect, not every such curve was filed as active; inconclusive = small, poorly fitted or top-dose-only effect, or another doubt; inactive = no such curve, though single readings can be large or run the other way; note: potency is the fitted concentration of half-maximal effect; % is set by controls: 0 for no effect and ±100 for the full control effect
Target sequence (P15428 whole entry, looked up): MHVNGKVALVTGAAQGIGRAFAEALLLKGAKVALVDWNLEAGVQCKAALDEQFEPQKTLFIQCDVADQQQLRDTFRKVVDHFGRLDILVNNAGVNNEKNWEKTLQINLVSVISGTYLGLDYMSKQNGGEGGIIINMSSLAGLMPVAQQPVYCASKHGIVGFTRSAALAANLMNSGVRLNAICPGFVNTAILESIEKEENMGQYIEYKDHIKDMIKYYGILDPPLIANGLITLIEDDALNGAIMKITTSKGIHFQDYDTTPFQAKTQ
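NADH formation kinetics: reaction with 30 uM PGE2 and 1 mM NAD+ (final), 20 nM enzyme, Tris-HCl pH 8 with Tween 20, after 15 min compound preincubation at room temperature. Fluorescence change, last versus first of five reads.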
PNC inhibitor: perinucleolar compartment assembly inhibition; AID 2417; 3.1% of 140,000 active; activity change (PNC), negative = inhibition, % at 10 µM; PC3M PTB-GFP, PNC prevalence imaging, 16 h; hits give low values;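 active = readout at or below -70, meaning at least 70% loss of cells showing the perinucleolar compartment, a nuclear body marking cancer cells; inconclusive = readout between -30 and a set limit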;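 note: plate controls were DMSO wells for no effect and camptothecin positive control wells for full effect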
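Compounds are pinned in duplicate onto adhered PC3M cells stably expressing GFP-tagged PTB and incubated 16 h at 37 C. Cells are then fixed, nuclei stained with Hoechst, and PNC-positive cells counted.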
HttQ103 aggreg: inhibitors of mutant huntingtin aggregate formation in PC12 cells. PC12 HttQ103-GFP aggregates, Acumen cytometry, 40 h. Potency, µM (series often up to 46.1 µM), without a hit: at the top dose activity change, negative = inhibition, hits mostly inhibitors. 1.1% of 220,000 active. AID 1688; note: potency is the fitted concentration of half-maximal effect; % is set by controls: 0 for no effect and ±100 for the full control effect; nearly all actives have a fitted effect of over 60% in size
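Compounds (qHTS titration) were added to PC12 cells expressing an ecdysone-driven HTT exon 1 Q103–GFP fusion after induction with 100 nM tebufenozide. Aggregate formation was measured as GFP objects in cell lysates.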
GoLoco inh red: inhibitors of human Gai1-RGS12 GoLoco interaction (red fluorophore); P63096; Gai1:RGS12 GoLoco peptide FP, rhodamine, 10 min; Potency, µM (top dose mostly 61.6 µM), inactives show top-dose activity, negative = inhibition, usual class: inhibitors; 0.44% of 230,000 active; AID 880; active = well fitted inhibition curve with a large enough effect, not every such curve was filed as active; inactive = no such curve, though single readings can be large or run the other way; note: potency is the fitted concentration of half-maximal effect; % is set by controls: 0 for no effect and ±100 for the full control effect; nearly all actives have a fitted effect of over 30% in size
HTT ATP protect: protects HTT-Q103 PC12 cells, measured by ATP | 0.14% of 230,000 active | PC12 HTT-Q103 induced, cytoprotection, ATP luminescence, 40 h | Potency, µM (doses to about 56.4 µM), without a hit: cytoprotection (ATP increase), most hits filed as activators | AID 1471; note: potency is the fitted concentration of half-maximal effect; % of control where 0% means no effect; nearly all actives have a fitted effect of over 45% in size
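Cells were plated at 1500 per well in phenol red-free DMEM with 5% equine and 5% calf serum. Tebufenozide (100 nM final) and compounds were added, then ATPlite reagent, and luminescence was read.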
The depositor's hits bear a star; ! = not active in a repeat; [ ] = another dose, or the depositor's remark. Unless noted, calls come from the whole dose curve; as a rule, active = well fitted curve in the direction sought with a large enough effect; inconclusive = small, poorly fitted or top-dose-only effect, or another doubt; inactive = no such curve, though single readings can be large; an effect the other way counts as inactive or inconclusive.

Results for COC(=O)c1c(N2C(=O)CC(Sc3ccccc3C(=O)O)C2=O)sc2c1CCCC2 (stereo not drawn) ?
ALDH1A1 inh: 0.45µM*; HttQ103 aggreg: 6%; GoLoco inh red: 12%

What do the screens show for `CCCCc1ccc(NC(=O)CC(C)C)cc1`?
ALDH1A1 inh: 3%; GoLoco inh red: 9%

What do the screens show for `CCOC(=O)C1=C(C)NC(=S)N(C(C)=O)C1c1ccc(Cl)cc1` (stereo not drawn)?
ALDH1A1 inh: 8.9µM*; HPGD block: -9%; PNC inhibitor: 48; HttQ103 aggreg: -27%; GoLoco inh red: 0%; HTT ATP protect: -36%[10 µM]

What do the screens show for `CCc1ccc2[nH]c(=O)c(CN(CCCN3CCOCC3)C(=O)Nc3ccc(F)cc3)cc2c1`?
ALDH1A1 inh: inconclusive; HPGD block: inconclusive; PNC inhibitor: 19; HttQ103 aggreg: 5%; GoLoco inh red: 8%; HTT ATP protect: -35%

What do the screens show for `CC(=O)NNC(=O)c1sc(=S)n2c1[nH]c(=O)c1sccc12`?
ALDH1A1 inh: 3.5µM*; HttQ103 aggreg: 5%; GoLoco inh red: -2%; HTT ATP protect: 33%[10 µM]

How did O=c1cc(-c2cccc(F)c2)[nH]c2ccccc12 do in these assays?
ALDH1A1 inh: 4%[120 µM]; HPGD block: inconclusive; PNC inhibitor: -91*; HttQ103 aggreg: -32%; GoLoco inh red: -2%[136 µM]; HTT ATP protect: -293%[96.6 µM]

What do the screens show for `O=C(CCCn1c(SCC(=O)c2ccc(O)c(O)c2)nc2ccccc2c1=O)NCC1CCCO1` (stereo not drawn)?
ALDH1A1 inh: 18µM*; HPGD block: 5µM*; PNC inhibitor: inconclusive; HttQ103 aggreg: -10%; GoLoco inh red: -15%; HTT ATP protect: 3%

Results for CN1CCN(c2ncncc2-c2ccc(N(C)C)cc2)CC1 ?
ALDH1A1 inh: -9%; GoLoco inh red: 4%; HTT ATP protect: -46%

Results for COc1cccc(C(=O)Nc2ccccc2)c1 ?
ALDH1A1 inh: 2%; HPGD block: -21%; PNC inhibitor: 41; HttQ103 aggreg: 18%; GoLoco inh red: 4%; HTT ATP protect: -25%

What do the screens show for `COc1ccccc1NS(=O)(=O)c1ccc(NN=C2CCCCC2)c([N+](=O)[O-])c1`?
ALDH1A1 inh: -5%; HPGD block: -12%; PNC inhibitor: -10; HttQ103 aggreg: -10%; GoLoco inh red: 7%; HTT ATP protect: 13%[10 µM]

Results for Cc1ccc(C)c(-n2nnnc2SCC(=O)NNC(=O)c2ccco2)c1 ?
ALDH1A1 inh: 8.9µM*; HttQ103 aggreg: 4%[9.22 µM]; GoLoco inh red: 17%; HTT ATP protect: 9%[10 µM]

Results for O=C(Nc1nnc(SCC(=O)N2CCOCC2)s1)c1ccccc1 ?
ALDH1A1 inh: -7%; HPGD block: 32µM*; PNC inhibitor: -89*; HttQ103 aggreg: inconclusive; GoLoco inh red: 7%

How did COc1ccc(-n2c(=O)c(-c3cccc(F)c3)nc3cncnc32)cc1 do in these assays?
ALDH1A1 inh: -4%; GoLoco inh red: 5%; HTT ATP protect: inconclusive

Results for O=C(CSc1ncnc2c1oc1ccccc12)N1CCCc2ccccc21 ?
ALDH1A1 inh: inconclusive; HPGD block: -19%; PNC inhibitor: inconclusive; HttQ103 aggreg: inconclusive; GoLoco inh red: 9%; HTT ATP protect: -5%[10 µM]

How did Cc1nn(C)cc1CNC(=O)c1cccc(F)c1 do in these assays?
ALDH1A1 inh: 13%; HPGD block: -4%; PNC inhibitor: -98*; HttQ103 aggreg: -22%; GoLoco inh red: -6%; HTT ATP protect: 0%[0.074 µM]

What do the screens show for `O=S(=O)(N/N=C/c1ccc(OC2CSC2)cc1)c1ccccc1`?
ALDH1A1 inh: inconclusive; HPGD block: -12%; PNC inhibitor: 9; HttQ103 aggreg: -1%; GoLoco inh red: 1%; HTT ATP protect: 2%[10 µM]

What do the screens show for `O=C1c2ccccc2C(=O)N1CCCCN(C(=O)c1ccc(Cl)s1)c1ccc(Cl)cc1`?
ALDH1A1 inh: 4.5µM*; HPGD block: -17%; PNC inhibitor: 94; HttQ103 aggreg: -31%; GoLoco inh red: -3%; HTT ATP protect: 8%[10 µM]

How did CCOC(=O)c1c(NC(=O)CS(=O)(=O)c2cn(CC)c3ccccc23)sc2c1CCCCC2 do in these assays?
ALDH1A1 inh: 10µM*; HPGD block: -10%; PNC inhibitor: 51; HttQ103 aggreg: -2%; GoLoco inh red: 0%

Results for COc1ccc(NCc2nnc(SCC(=O)Nc3cc(C(F)(F)F)ccc3Cl)o2)cc1 ?
ALDH1A1 inh: 28µM*; HPGD block: -14%; PNC inhibitor: -18; HttQ103 aggreg: -24%; GoLoco inh red: 3%; HTT ATP protect: -28%

Results for O=C(O)CCCCC1SCC2NC(=O)NC21 (stereo not drawn) ?
ALDH1A1 inh: -2%; HPGD block: -8%; PNC inhibitor: 14; HttQ103 aggreg: 14%[9.22 µM]; GoLoco inh red: 23%; HTT ATP protect: 13µM*!

Results for Cc1ccc(S(=O)(=O)N2CCOCC2)cc1C(=O)Nc1ccc(S(=O)(=O)Nc2nccs2)cc1 ?
ALDH1A1 inh: -13%; HttQ103 aggreg: 32%; GoLoco inh red: 21%; HTT ATP protect: 9%

Results for COc1ccc(/C=N/NC(=O)c2cccc(NC(=O)c3ccccc3Cl)c2)c(OC)c1 ?
ALDH1A1 inh: inconclusive; HttQ103 aggreg: -10%; GoLoco inh red: 1%; HTT ATP protect: -29%

How did CCOC(=O)CSc1nc2ccc(NC(=O)CSc3nnnn3Cc3ccccc3)cc2s1 do in these assays?
ALDH1A1 inh: 14µM*; HPGD block: -11%; PNC inhibitor: -2; HttQ103 aggreg: inconclusive; GoLoco inh red: 38%; HTT ATP protect: 1%[1.9 µM]

Results for CSc1nc(-c2ccccc2)nc(N2CCOCC2)c1C(C)=O ?
ALDH1A1 inh: 0%; HttQ103 aggreg: -14%; GoLoco inh red: -2%; HTT ATP protect: -19%

Results for COc1ccc(C(=O)CSc2nnc(-c3ccccn3)n2Cc2ccco2)cc1 ?
ALDH1A1 inh: 22µM*; PNC inhibitor: -28; HttQ103 aggreg: 32%; HTT ATP protect: -12%[0.074 µM]

Results for C[C@@H](C(=O)N1CCN(C(=O)OC(C)(C)C)CC1)n1cc(-c2cn([C@@H](C)C(=O)N3CCN(C(=O)OC(C)(C)C)CC3)nn2)nn1 ?
HttQ103 aggreg: inconclusive; GoLoco inh red: -3%; HTT ATP protect: 6%[10 µM]

Results for O=C(c1ccco1)N1CCN(C(c2ccccc2Cl)c2nnnn2Cc2cccs2)CC1 (stereo not drawn) ?
ALDH1A1 inh: 13µM*; HPGD block: -10%; PNC inhibitor: -27; HttQ103 aggreg: 20%; GoLoco inh red: 3%; HTT ATP protect: 12%

Results for CCOC(=O)CSc1nnc(-c2ccco2)n1-c1ccccc1 ?
ALDH1A1 inh: 1.6µM*; HPGD block: 32µM*; PNC inhibitor: 13; HttQ103 aggreg: 8%; GoLoco inh red: 9%; HTT ATP protect: -3%

What do the screens show for `NS(=O)(=O)c1ccc(CCNC(=O)c2cccnc2)cc1`?
ALDH1A1 inh: 2%; HPGD block: -12%; PNC inhibitor: -100*; HttQ103 aggreg: -4%; GoLoco inh red: 9%; HTT ATP protect: 2%[10 µM]
